Results taken from the supplement of paper PMC13380429.

Tested on: Vero E6 infected with SARS-CoV-2
Assay: inhibition of SARS-CoV-2 cytopathic effect; higher = more antiviral protection, active = above 15
Conditions: 48 h

Measured: inhibition of SARS-CoV-2 cytopathic effect

BrC1C(Br)C(Br)C(Br)C(Br)C1Br (stereo not given) [1,2,3,4,5,6-hexabromocyclohexane]
inactive: 1 nM -2.03% | 8.33 nM -1.15% | 100 nM -1.07% | 833.33 nM -1.96% | 10000 nM 9.07%

C=CCNc1c(O)cc2c(O)c1C[C@@H](C)C[C@H](OC)[C@H](O)[C@@H](C)/C=C(\C)[C@H](OC(N)=O)[C@@H](OC)/C=C\C=C(/C)C(=O)N2 [retaspimycin]
inactive: 1 nM 2.45% | 8.33 nM 0.93% | 100 nM 6.54% | 833.33 nM 5.56% | 10000 nM 8.73%

CSCC[C@H](NC(=O)[C@H](Cc1ccccc1)NC(=O)CNC(=O)CNC(=O)[C@@H](N)Cc1ccc(O)cc1)C(=O)O [metenkephalin]
inactive: 1 nM 0.74% | 8.33 nM -1.23% | 100 nM 1.24% | 833.33 nM -4.78% | 10000 nM -5.57%

C[C@@H](O[C@H]1OCCN(Cc2nn[nH]c2CN(C)C)[C@H]1c1ccc(F)cc1)c1cc(C(F)(F)F)cc(C(F)(F)F)c1
inactive: 1 nM -0.75% | 8.33 nM -1.76% | 100 nM -0.97% | 833.33 nM -4.49% | 10000 nM 7.29%

CC(=O)Nc1c(I)cc(I)c(C(=O)O)c1I [acetriazoic-acid]
inactive: 1 nM -0.01% | 8.33 nM 0.54% | 100 nM -0.88% | 833.33 nM 0.14% | 10000 nM -0.46%

Cn1nnc(-c2ccc(-c3ccc(N4C[C@H](COP(=O)(O)O)OC4=O)cc3F)cn2)n1 [tedizolid-phosphate]
inactive: 1 nM -1.65% | 8.33 nM -1.24% | 100 nM -0.65% | 833.33 nM 1.74% | 10000 nM 1.44%

C=C[C@](C)(O)CC[C@@H]1[C@@]2(C)CCCC(C)(C)[C@@H]2CC[C@@]1(C)O [sclareol]
inactive: 1 nM 0.36% | 8.33 nM -0.46% | 100 nM -0.66% | 833.33 nM -1.37% | 10000 nM -4.46%

O=C1OC(CN2CCOCC2)CN1/N=C/c1ccc([N+](=O)[O-])o1 (stereo not given) [furaltadone]
inactive: 1 nM -10.1% | 8.33 nM -5.96% | 100 nM -8.17% | 833.33 nM -6.67% | 10000 nM -6.1%

CC/C=C(\C(=O)N[C@@H]1C(=O)N2C(C(=O)OCOC(=O)C(C)(C)C)=C(COC(N)=O)CS[C@H]12)c1csc(N)n1 [cefcapene-pivoxil]
inactive: 1 nM -0.85% | 8.33 nM -2.87% | 100 nM -0.76% | 833.33 nM 1.69% | 10000 nM -0.26%

Cc1cc(C)nc(NS(=O)(=O)c2ccc(NC(=S)NC(=O)COc3ccc(Br)cc3Cl)cc2)n1
inactive: 1 nM -1.5% | 8.33 nM -0.46% | 100 nM -0.98% | 833.33 nM -2.23% | 10000 nM 0.9%

O=C1NC(O)CCN1[C@@H]1O[C@H](CO)[C@@H](O)[C@H]1O (stereo not given in full) [tetrahydrouridine]
inactive: 1 nM 2.54% | 8.33 nM 1.19% | 100 nM 0.47% | 833.33 nM -0.67% | 10000 nM -0.83%

COc1cc(OC)c(/C=C2/C(=O)Nc3ccccc32)c(OC)c1
inactive: 1 nM 2.03% | 8.33 nM 1.86% | 100 nM 2.55% | 833.33 nM 1.29% | 10000 nM -1.88%

O=S1(=O)CCN(CN2CCS(=O)(=O)NC2)CN1 [taurolidine]
inactive: 1 nM 0.08% | 8.33 nM 2.04% | 100 nM -0.86% | 833.33 nM -0.85% | 10000 nM 0.19%

Cc1oc(-c2ccccc2)nc1CCOc1ccc(CC2SC(=O)NC2=O)c2sccc12 (stereo not given) [edaglitazone]
inactive: 1 nM 0.32% | 8.33 nM 0.98% | 100 nM 0.63% | 833.33 nM 1.32% | 10000 nM 2.31%

C=CC(=O)Nc1cccc(Oc2nc(Nc3ccc(N4CCN(C)CC4)cc3OC)ncc2Cl)c1
inactive: 1 nM -1.07% | 8.33 nM 3.52% | 100 nM -0.84% | 833.33 nM -9.12% | 10000 nM -11.8%

N#C/C(=C1/SCC(c2ccccc2Cl)S1)n1ccnc1 (stereo not given) [lanoconazole]
inactive: 1 nM 0.51% | 8.33 nM 2.17% | 100 nM 4.14% | 833.33 nM 0.83% | 10000 nM 0.48%

Nc1nc(CC(=O)Nc2ccc(CCNC[C@H](O)c3ccccc3)cc2)cs1 [mirabegron]
inactive: 1 nM -0.75% | 8.33 nM -0.61% | 100 nM 1.85% | 833.33 nM -1.35% | 10000 nM -3.3%

CN1CCN(c2ccc(Nc3ncc4cc(C#N)c(=O)n(C5CCCC5)c4n3)cc2)CC1
inactive: 1 nM 1.39% | 8.33 nM 1.36% | 100 nM -0.35% | 833.33 nM -6.03% | 10000 nM -6.23%

O=C(Nc1ccccc1)N1CCN(c2nc(-c3ccccc3)ns2)CC1
inactive: 1 nM 1.74% | 8.33 nM 1.97% | 100 nM 2.17% | 833.33 nM 0.01% | 10000 nM -2.23%
